Reference: the supplement of paper PMC13094657
± gives the standard deviation of the averaged measurements.

What was measured:
[1] = tested on: MDA-MB-231; experiment: cell viability relative to vehicle unstimulated control (fraction); higher = more viable cells; conditions: pre-treatment time: 18 h then 24 h IFNg/TNF
[2] = tested on: MDA-MB-231; experiment: kynurenine production, fold change vs DMSO IFNg/TNF control; higher = more kynurenine produced (less inhibition); conditions: pre-treatment time: 18 h then 24 h IFNg/TNF
How it was run: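 MDA-MB-231 cells were seeded in 96-well plates at 7 × 10^4/well and, 24 h later, pre-treated for 18 h with each natural product in 0.1% DMSO. They were then stimulated for 24 h at 37°C with IFNγ (1 U/ml) and TNF (6.25 ng/ml). Supernatants were treated with trichloroacetic acid and p-dimethylaminobenzaldehyde and read at 492 nm against 0–100 μM standards. Kynurenine production is expressed as fold change over cytokine-stimulated vehicle wells on the same plate and, in the first screening round, averaged across duplicate plates.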
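Throughout, for cell viability relative to vehicle unstimulated control: viability of the cells left after supernatant collection, read with Deep Blue dye added for 4 h, as absorbance at 570 nm minus 600 nm.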

SMILES | cell viability [1] | kynurenine production [2]
CC(C)C1=C[C@H]2[C@@H](CC[C@]2(C)O)[C@](C)(O)CC1 [Alismoxide] (compound dose: 10 uM) | 1.01 ± 0.018 | 0.714 ± 0.17
CC1=CC[C@@](O)(C(C)C)CC1 [Terpinen-4-ol] (compound dose: 10 uM) | 1.12 ± 0.0039 | 0.984 ± 0.17
C=CC(=C)CCC=C(C)CCC=C(C)C [(E)-β-Farnesene] (compound dose: 10 uM) | 0.977 ± 0.015 | 0.723 ± 0.27
CC1(C)CC[C@]2(C(=O)O[C@@H]3O[C@H](CO[C@@H]4O[C@H](CO)[C@@H](O)[C@H](O)[C@H]4O)[C@@H](O)[C@H](O)[C@H]3O)CC[C@]3(C)C(=CC[C@@H]4[C@@]5(C)CC[C@H](O[C@@H]6OC[C@H](O)[C@H](O)[C@H]6O)[C@@](C)(CO)[C@@H]5CC[C@]43C)[C@@H]2C1 [Asperosaponin VI] (compound dose: 10 uM) | 0.9877 ± 0.0023 | 0.748 ± 0.087
C=C(C)[C@@H]1CC[C@]2(C(=O)O)CC[C@]3(C)[C@H](CC[C@@H]4[C@@]5(C)CC[C@H](O)C(C)(C)[C@@H]5CC[C@]43C)[C@@H]12 [Betulinic acid] (compound dose: 10 uM) | 0.993 ± 0.044 | 0.949 ± 0.051
C/C(=C\C(=O)CC(C)C(=O)O)[C@H]1C[C@H](O)[C@@]2(C)C3=C(C(=O)C[C@]12C)[C@@]1(C)CCC(=O)C(C)(C)[C@@H]1C[C@@H]3O (some centres not stated) [Ganoderenic acid A] (compound dose: 10 uM) | 1.03 ± 0.068 | 0.817 ± 0.31
C=C1C[C@@]2(O)O[C@@]3(C[C@H]2C(C)C)[C@@H](C)CC[C@@H]13 [Curcumol] (compound dose: 10 uM) | 0.997 ± 0.034 | 0.833 ± 0.1
CC(C)=CCC/C(C)=C/CC/C(C)=C/CC/C=C(\C)CC/C=C(\C)CCC=C(C)C [Squalene] (compound dose: 10 uM) | 0.914 ± 0.13 | 0.887 ± 0.027
CC(C)=CCC[C@@H](C)[C@@H]1CC[C@]2(C)C3=C(CC[C@@]12C)[C@@]1(C)CC[C@H](O)C(C)(C)[C@@H]1CC3 [Euphol] (compound dose: 10 uM) | 0.977 ± 0.051 | 1.008 ± 0.0013
CC(CC(=O)C[C@@H](C)[C@H]1CC(=O)[C@@]2(C)C3=C(C(=O)C[C@]12C)[C@@]1(C)CCC(=O)C(C)(C)[C@@H]1C[C@@H]3O)C(=O)O (some centres not stated) [Ganoderic acid D] (compound dose: 10 uM) | 0.916 ± 0.036 | 0.869 ± 0.11
C[C@@H]1CC[C@H]2[C@@H](C)C(=O)O[C@@H]3O[C@@]4(C)CC[C@@H]1[C@]32O4 [Deoxyartemisinin] (compound dose: 10 uM) | 1.28 ± 0.3 | 0.8521 ± 0.0034
C/C=C(\C)C(=O)O[C@H]1[C@H](O)[C@]2(COC(C)=O)[C@H](O)C[C@]3(C)C(=CC[C@@H]4[C@@]5(C)CC[C@H](O[C@@H]6O[C@H](C(=O)O)[C@@H](O[C@@H]7O[C@H](CO)[C@@H](O)[C@H](O)[C@H]7O)[C@H](O)[C@H]6O[C@@H]6O[C@H](CO)[C@@H](O)[C@H](O)[C@H]6O)[C@](C)(CO)[C@@H]5CC[C@]43C)[C@@H]2CC1(C)C [Isoescin IA] (compound dose: 10 uM) | 1.001 ± 0.0061 | 0.779 ± 0.12
COc1cc2cc3c4c(cc5c(c4c2cc1OC)OCO5)CCN3C [Dehydrodicentrine] (compound dose: 10 uM) | 0.946 ± 0.021 | 0.807 ± 0.12
CC1=CC[C@@H](C(C)(C)O)CC1 [α-Terpineol] (compound dose: 10 uM) | 1.02 ± 0.059 | 0.896 ± 0.0054
C[C@@H]1O[C@@H](O[C@H]2[C@H](OC(=O)[C@]34CCC(C)(C)C[C@H]3C3=CC[C@@H]5[C@@]6(C)C[C@H](O)[C@H](O[C@@H]7O[C@H](CO)[C@@H](O)[C@H](O)[C@H]7O)C(CO)(CO)[C@@H]6CC[C@@]5(C)[C@]3(C)C[C@H]4O)OC[C@H](O)[C@@H]2O)[C@H](O)[C@H](O)[C@H]1O[C@@H]1OC[C@@H](O)[C@H](O[C@@H]2OC[C@](O)(CO)[C@H]2O)[C@H]1O [Platycodin D] (compound dose: 10 uM) | 0.609 ± 0.21 | 0.354 ± 0.065
CC(C)=CCC[C@](C)(O[C@@H]1O[C@H](CO[C@@H]2O[C@@H](CO)[C@H](O)[C@H]2O)[C@@H](O)[C@H](O)[C@H]1O)[C@H]1CC[C@]2(C)[C@@H]1[C@H](O)C[C@@H]1[C@@]3(C)CC[C@H](O[C@@H]4O[C@H](CO)[C@@H](O)[C@H](O)[C@H]4O[C@@H]4O[C@H](CO)[C@@H](O)[C@H](O)[C@H]4O)C(C)(C)[C@@H]3CC[C@]12C [Ginsenoside Rc] (compound dose: 10 uM) | 0.9496 ± 0.0049 | 0.744 ± 0.044
